# Measured values as given in article PMC7862700, “An all-to-all approach to the identification of sequence-specific readers for epigenetic DNA modifications on cytosine”.
# Experiments:
# Assay in all cases: DAPPL (digital affinity profiling via proximity ligation, sequencing); 10 mM Tris-HCl pH 7.5, 50 mM NaCl, 1 mM DTT, 4% glycerol, room temperature, 30 min; GST-TFs on glutathione beads, 16-mer random dsDNA library, 0.1% formaldehyde crosslink after washing; high values mean tight binding
# FEV = molecular target: T1, FEV (Homo sapiens, UniProt Q99581 1-238); conditions: protein: recombinant; tags: N-terminal GST; dsDNA, one strand shown
# T1 sequence: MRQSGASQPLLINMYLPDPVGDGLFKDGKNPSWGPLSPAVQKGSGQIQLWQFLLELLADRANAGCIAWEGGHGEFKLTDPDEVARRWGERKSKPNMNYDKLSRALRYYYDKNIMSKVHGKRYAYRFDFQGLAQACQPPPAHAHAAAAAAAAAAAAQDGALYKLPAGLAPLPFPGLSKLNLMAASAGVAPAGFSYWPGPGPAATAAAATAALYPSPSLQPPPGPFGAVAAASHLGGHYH
# Method in brief: (§1)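 Pools were built from human transcription factors expressed in yeast as GST fusions, captured on glutathione beads and DNA-barcoded, along with a tag-only sample. Incubation with 200 nmole of a 16-mer random double-stranded DNA library lasted 30 min at room temperature in Tris/NaCl/DTT/glycerol buffer, and was followed by washing, 0.1% formaldehyde crosslinking, proximity ligation, PCR amplification and Illumina NextSeq500 sequencing. Binding signal is the quotient of each hexamer's read frequency for a factor and its frequency for the tag-only sample.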
# ETV5 = ETV5 (Homo sapiens, UniProt P41161 1-510); conditions: protein: recombinant; tags: N-terminal GST; dsDNA, one strand shown
# Chain of ETV5 (P41161 whole entry): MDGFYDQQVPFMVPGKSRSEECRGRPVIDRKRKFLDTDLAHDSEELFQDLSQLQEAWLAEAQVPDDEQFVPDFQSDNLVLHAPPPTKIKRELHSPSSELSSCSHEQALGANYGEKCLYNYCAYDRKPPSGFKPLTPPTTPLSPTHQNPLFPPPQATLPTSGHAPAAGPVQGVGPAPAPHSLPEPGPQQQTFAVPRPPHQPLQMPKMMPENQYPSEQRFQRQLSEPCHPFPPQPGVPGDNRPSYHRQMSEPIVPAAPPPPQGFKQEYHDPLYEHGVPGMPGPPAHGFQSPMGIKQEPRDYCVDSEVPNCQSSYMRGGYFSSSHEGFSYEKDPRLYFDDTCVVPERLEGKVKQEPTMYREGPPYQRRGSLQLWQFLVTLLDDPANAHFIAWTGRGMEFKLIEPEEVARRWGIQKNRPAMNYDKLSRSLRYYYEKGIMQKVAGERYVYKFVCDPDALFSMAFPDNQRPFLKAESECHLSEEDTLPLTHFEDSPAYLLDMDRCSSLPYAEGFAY
# Method in brief: as §1
# HSF1 = HSF1 (Homo sapiens, UniProt Q00613 1-529); conditions: protein: recombinant; tags: N-terminal GST; chain copies: 3; dsDNA, one strand shown
# Chain of HSF1 (Q00613 whole entry): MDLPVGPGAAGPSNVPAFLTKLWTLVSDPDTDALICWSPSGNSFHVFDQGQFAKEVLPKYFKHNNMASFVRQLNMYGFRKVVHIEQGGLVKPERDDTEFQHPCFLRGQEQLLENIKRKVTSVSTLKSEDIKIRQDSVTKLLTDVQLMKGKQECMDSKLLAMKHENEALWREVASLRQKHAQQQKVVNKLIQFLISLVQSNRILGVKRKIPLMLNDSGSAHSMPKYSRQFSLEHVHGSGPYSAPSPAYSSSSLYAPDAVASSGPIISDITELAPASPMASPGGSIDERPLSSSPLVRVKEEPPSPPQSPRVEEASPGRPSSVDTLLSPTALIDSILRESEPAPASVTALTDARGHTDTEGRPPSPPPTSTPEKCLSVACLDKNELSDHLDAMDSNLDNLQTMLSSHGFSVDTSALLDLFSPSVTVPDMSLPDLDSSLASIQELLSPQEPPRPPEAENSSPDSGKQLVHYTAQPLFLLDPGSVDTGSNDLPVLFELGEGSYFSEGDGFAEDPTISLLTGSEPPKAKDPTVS
# Method in brief: as §1
# SPIC = molecular target: T2, SPIC (Homo sapiens, UniProt Q8N5J4 1-248); conditions: protein: recombinant; tags: N-terminal GST; dsDNA, one strand shown
# T2 sequence: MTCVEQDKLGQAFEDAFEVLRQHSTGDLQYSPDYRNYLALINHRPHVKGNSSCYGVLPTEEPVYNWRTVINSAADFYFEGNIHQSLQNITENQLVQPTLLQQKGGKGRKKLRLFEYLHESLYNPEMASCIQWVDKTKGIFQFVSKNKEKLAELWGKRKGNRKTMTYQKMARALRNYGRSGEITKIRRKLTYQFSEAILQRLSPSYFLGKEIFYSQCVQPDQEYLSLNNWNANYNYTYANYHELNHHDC
# Method in brief: as §1
# ELF4 = ELF4 (Homo sapiens, UniProt Q99607 1-663); conditions: protein: recombinant; tags: N-terminal GST; dsDNA, one strand shown
# Chain of ELF4 (Q99607 whole entry): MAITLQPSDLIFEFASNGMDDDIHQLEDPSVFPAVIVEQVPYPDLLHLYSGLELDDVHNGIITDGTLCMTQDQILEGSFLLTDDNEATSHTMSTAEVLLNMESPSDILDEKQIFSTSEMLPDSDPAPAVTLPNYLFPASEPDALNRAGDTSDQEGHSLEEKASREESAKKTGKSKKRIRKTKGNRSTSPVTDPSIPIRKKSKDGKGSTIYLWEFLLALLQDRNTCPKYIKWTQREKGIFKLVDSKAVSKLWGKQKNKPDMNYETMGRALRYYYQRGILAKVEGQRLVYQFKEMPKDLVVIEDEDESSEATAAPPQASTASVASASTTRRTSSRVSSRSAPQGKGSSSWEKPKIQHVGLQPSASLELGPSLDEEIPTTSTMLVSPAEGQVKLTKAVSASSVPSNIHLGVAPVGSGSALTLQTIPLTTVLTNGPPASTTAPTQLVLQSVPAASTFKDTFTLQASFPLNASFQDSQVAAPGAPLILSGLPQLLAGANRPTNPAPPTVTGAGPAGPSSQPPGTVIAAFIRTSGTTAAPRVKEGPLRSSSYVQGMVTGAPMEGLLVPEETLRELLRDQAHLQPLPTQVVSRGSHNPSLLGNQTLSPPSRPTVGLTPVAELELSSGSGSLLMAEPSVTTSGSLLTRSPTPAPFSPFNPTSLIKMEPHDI
# Method in brief: as §1
# ELK4 = molecular target: T3, ELK4 (Homo sapiens, UniProt P28324-2 1-405); conditions: protein: recombinant; tags: N-terminal GST; dsDNA, one strand shown
# T3 sequence: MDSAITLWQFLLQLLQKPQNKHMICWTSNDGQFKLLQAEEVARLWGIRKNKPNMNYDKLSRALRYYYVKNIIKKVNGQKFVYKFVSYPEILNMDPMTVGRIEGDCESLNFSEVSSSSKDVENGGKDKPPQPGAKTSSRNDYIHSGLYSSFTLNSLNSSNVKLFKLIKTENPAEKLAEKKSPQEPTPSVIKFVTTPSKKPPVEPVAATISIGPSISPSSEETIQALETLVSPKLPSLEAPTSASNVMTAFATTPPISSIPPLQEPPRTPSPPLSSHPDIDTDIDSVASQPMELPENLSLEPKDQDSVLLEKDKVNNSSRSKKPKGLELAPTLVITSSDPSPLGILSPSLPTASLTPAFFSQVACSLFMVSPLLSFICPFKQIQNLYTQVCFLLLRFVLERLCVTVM
# Method in brief: as §1
# ETV2 = molecular target: T4, ETV2 (Homo sapiens, UniProt O00321 1-342); conditions: protein: recombinant; tags: N-terminal GST; dsDNA, one strand shown
# T4 sequence: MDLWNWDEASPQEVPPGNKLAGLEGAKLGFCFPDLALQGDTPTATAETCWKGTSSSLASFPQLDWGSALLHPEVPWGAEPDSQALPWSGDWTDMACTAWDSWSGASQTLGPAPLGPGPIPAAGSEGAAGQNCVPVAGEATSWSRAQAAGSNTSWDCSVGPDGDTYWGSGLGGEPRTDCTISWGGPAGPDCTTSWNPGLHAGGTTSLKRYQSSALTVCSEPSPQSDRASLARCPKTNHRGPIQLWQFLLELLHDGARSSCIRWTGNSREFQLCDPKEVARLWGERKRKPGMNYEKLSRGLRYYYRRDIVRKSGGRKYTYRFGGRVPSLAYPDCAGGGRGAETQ
# Method in brief: as §1
# ELF3 = molecular target: T5, ELF3 (Homo sapiens, UniProt P78545 1-371); conditions: protein: recombinant; tags: N-terminal GST; dsDNA, one strand shown
# T5 sequence: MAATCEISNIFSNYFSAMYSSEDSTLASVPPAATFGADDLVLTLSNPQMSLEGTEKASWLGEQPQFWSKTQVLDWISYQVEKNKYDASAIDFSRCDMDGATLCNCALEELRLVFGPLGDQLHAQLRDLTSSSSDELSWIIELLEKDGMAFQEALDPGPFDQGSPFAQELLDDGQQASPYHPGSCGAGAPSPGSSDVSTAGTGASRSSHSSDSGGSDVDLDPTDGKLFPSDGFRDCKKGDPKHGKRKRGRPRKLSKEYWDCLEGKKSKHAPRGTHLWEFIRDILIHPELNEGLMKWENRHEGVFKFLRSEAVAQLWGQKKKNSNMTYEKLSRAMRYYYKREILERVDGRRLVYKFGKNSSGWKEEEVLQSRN
# Method in brief: as §1
# CRX = CRX (Homo sapiens, UniProt O43186 1-299); conditions: protein: recombinant; tags: N-terminal GST; dsDNA, one strand shown
# Chain of CRX (O43186 whole entry): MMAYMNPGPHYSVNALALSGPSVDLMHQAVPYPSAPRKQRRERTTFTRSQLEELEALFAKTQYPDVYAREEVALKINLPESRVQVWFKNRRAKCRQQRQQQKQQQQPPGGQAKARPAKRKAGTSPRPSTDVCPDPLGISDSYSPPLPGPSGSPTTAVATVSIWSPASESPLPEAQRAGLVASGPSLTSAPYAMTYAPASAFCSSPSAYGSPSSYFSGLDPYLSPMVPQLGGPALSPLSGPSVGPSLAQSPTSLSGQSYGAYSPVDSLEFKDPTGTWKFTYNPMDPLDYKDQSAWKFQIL
# Method in brief: as §1
# ETV1 = ETV1 (Homo sapiens, UniProt P50549 1-477); conditions: protein: recombinant; tags: N-terminal GST; dsDNA, one strand shown
# Chain of ETV1 (P50549 whole entry): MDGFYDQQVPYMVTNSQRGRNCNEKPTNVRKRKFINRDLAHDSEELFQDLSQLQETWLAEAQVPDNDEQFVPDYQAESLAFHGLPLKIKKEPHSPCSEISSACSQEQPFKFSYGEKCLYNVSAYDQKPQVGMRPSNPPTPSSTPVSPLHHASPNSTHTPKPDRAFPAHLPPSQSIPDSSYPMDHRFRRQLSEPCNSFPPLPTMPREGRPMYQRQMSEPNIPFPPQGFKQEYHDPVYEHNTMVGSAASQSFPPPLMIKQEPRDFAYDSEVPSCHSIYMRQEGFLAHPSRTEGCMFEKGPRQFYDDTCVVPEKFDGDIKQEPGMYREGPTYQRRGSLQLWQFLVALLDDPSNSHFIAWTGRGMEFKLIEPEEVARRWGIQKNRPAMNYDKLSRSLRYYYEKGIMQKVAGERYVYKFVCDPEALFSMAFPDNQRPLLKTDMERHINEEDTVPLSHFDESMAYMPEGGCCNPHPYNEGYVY
# Method in brief: as §1
# ERF = molecular target: T6, ERF (Homo sapiens, UniProt P50548 1-548); conditions: protein: recombinant; tags: N-terminal GST; dsDNA, one strand shown
# T6 sequence: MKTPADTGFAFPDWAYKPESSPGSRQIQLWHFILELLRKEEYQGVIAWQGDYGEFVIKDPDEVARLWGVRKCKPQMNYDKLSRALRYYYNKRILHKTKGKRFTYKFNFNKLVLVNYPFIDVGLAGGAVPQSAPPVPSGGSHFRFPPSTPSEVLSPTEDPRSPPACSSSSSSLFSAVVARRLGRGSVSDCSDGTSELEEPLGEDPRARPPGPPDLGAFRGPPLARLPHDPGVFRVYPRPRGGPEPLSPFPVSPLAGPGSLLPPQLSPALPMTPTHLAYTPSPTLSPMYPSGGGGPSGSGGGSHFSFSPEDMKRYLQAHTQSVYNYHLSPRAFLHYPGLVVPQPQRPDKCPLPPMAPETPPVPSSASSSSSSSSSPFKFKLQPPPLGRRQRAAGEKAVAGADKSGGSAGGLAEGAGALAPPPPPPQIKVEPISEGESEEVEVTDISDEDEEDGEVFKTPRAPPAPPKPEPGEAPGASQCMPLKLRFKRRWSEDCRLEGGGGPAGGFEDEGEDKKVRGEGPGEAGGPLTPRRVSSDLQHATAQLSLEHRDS
# Method in brief: as §1
# ETV3L = molecular target: T7, ETV3L (Homo sapiens, UniProt Q6ZN32 1-361); conditions: protein: recombinant; tags: N-terminal GST; dsDNA, one strand shown
# T7 sequence: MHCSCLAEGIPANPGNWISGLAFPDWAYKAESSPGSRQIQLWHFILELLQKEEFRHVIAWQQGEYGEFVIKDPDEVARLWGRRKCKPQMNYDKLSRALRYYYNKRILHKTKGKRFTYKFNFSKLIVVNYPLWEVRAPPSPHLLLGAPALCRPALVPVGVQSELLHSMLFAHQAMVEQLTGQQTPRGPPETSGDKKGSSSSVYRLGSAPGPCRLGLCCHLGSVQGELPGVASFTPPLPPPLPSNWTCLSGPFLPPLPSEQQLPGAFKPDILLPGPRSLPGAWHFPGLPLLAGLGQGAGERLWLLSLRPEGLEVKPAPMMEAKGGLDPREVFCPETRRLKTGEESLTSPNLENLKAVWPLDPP
# Method in brief: as §1
# ETS2 = molecular target: T8, ETS2 (Homo sapiens, UniProt P15036 1-469); conditions: protein: recombinant; tags: N-terminal GST; dsDNA, one strand shown
# T8 sequence: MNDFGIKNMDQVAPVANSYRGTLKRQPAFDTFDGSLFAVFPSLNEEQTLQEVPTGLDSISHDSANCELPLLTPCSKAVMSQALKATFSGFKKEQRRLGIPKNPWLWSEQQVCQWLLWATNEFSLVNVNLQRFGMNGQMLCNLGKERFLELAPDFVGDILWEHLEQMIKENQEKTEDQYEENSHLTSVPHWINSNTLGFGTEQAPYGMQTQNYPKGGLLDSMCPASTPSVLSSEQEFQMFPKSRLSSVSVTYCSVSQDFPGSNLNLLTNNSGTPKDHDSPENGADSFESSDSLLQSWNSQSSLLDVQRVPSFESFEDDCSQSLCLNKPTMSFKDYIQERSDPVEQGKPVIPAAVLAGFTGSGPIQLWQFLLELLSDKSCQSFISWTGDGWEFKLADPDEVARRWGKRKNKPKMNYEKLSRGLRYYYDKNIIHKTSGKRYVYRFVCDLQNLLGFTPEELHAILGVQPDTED
# Method in brief: as §1
# SPDEF = molecular target: T9, SPDEF (Homo sapiens, UniProt O95238 1-335); conditions: protein: recombinant; tags: N-terminal GST; dsDNA, one strand shown
# T9 sequence: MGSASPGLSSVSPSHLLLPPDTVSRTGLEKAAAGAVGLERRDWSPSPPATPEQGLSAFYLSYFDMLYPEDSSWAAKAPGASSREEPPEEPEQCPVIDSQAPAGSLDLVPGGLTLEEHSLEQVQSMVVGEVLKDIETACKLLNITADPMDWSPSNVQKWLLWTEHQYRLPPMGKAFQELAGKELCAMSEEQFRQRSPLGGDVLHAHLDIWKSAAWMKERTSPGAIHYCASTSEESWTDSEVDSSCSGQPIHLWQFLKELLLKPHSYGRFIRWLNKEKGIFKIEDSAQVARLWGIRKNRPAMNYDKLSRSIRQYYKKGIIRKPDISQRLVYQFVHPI
# Method in brief: as §1
# ETV7 = molecular target: T10, ETV7 (Homo sapiens, UniProt Q9Y603 1-341); conditions: protein: recombinant; tags: N-terminal GST; dsDNA, one strand shown
# T10 sequence: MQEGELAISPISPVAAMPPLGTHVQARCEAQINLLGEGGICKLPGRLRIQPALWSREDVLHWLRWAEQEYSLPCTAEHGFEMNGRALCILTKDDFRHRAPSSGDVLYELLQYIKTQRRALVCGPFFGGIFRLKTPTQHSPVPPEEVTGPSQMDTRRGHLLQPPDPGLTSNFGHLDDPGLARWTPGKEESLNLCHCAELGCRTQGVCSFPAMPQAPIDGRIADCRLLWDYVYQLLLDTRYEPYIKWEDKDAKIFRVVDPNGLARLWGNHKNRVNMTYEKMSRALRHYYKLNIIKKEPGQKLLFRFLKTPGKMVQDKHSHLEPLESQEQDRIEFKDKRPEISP
# Method in brief: as §1
# ELF5 = molecular target: T11, ELF5 (Homo sapiens, UniProt Q9UKW6-2 1-255); conditions: protein: recombinant; tags: N-terminal GST; dsDNA, one strand shown
# T11 sequence: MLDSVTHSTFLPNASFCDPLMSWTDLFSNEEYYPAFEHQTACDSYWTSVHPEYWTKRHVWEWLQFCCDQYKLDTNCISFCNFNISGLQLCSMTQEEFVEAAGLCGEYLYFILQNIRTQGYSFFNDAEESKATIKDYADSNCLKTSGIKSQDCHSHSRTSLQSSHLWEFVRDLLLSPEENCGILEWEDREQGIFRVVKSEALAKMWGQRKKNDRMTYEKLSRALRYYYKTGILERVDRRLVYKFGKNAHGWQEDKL
# Method in brief: as §1
# ETV3 = molecular target: T12, ETV3 (Homo sapiens, UniProt P41162-2 1-143); conditions: protein: recombinant; tags: N-terminal GST; dsDNA, one strand shown
# T12 sequence: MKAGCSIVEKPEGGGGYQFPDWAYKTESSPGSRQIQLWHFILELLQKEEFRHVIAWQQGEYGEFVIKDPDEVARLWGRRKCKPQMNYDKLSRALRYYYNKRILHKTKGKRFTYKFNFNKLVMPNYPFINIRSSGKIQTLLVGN
# Method in brief: as §1
# ETV6 = ETV6 (Homo sapiens, UniProt P41212 1-452); conditions: protein: recombinant; tags: N-terminal GST; dsDNA, one strand shown
# Chain of ETV6 (P41212 whole entry): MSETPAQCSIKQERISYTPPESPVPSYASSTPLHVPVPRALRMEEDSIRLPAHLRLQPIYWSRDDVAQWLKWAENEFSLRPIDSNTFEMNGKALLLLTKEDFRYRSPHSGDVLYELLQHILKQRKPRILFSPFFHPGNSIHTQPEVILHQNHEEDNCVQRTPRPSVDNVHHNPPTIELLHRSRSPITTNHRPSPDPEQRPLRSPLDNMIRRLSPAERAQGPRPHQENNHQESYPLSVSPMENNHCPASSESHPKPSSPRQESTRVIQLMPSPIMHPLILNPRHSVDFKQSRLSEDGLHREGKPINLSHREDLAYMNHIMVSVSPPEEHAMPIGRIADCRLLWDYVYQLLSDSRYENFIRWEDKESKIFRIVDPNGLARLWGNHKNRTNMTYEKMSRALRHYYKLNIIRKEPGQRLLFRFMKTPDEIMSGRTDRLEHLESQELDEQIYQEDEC
# Method in brief: as §1
sequence,measurement,setting,value
AATGCC,binding signal,FEV,"1.23 fold enrichment (6-mer frequency, TF over GST control)"
same,binding signal,ETV5,"1.2 fold enrichment (6-mer frequency, TF over GST control)"
same,binding signal,HSF1,"1.07 fold enrichment (6-mer frequency, TF over GST control)"
same,binding signal,SPIC,"1.07 fold enrichment (6-mer frequency, TF over GST control)"
same,binding signal,ELF4,"1.21 fold enrichment (6-mer frequency, TF over GST control)"
same,binding signal,ELK4,"1.16 fold enrichment (6-mer frequency, TF over GST control)"
same,binding signal,ETV2,"1.06 fold enrichment (6-mer frequency, TF over GST control)"
same,binding signal,ELF3,"1.24 fold enrichment (6-mer frequency, TF over GST control)"
same,binding signal,CRX,"1.16 fold enrichment (6-mer frequency, TF over GST control)"
same,binding signal,ETV1,"1.11 fold enrichment (6-mer frequency, TF over GST control)"
same,binding signal,ERF,"1.12 fold enrichment (6-mer frequency, TF over GST control)"
same,binding signal,ETV3L,"1.07 fold enrichment (6-mer frequency, TF over GST control)"
same,binding signal,ETS2,"1.17 fold enrichment (6-mer frequency, TF over GST control)"
same,binding signal,SPDEF,"1.21 fold enrichment (6-mer frequency, TF over GST control)"
same,binding signal,ETV7,"1.22 fold enrichment (6-mer frequency, TF over GST control)"
same,binding signal,ELF5,"1.21 fold enrichment (6-mer frequency, TF over GST control)"
same,binding signal,ETV3,"1.24 fold enrichment (6-mer frequency, TF over GST control)"
same,binding signal,ETV6,"1.19 fold enrichment (6-mer frequency, TF over GST control)"
